# Assay outcomes as filed in PubChem BioAssay.
# Compounds with a hit are over-represented: about 4.1% of the library has one in this group of screens.
# Peg3 prom inh = inhibitors of Peg3 promoter | HeLa PEG-Prom luciferase reporter, luminescence, overnight | inhibition, % at 20 µM | hit rate 1.7% among 360,000 | AID 588405;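 active = inhibition of at least 50% at 20 µM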
# Shn3 3UTR inh = reduces Shn3 3'UTR luciferase signal in osteoblasts | Clone20 osteoblast Shn3 3'UTR firefly luciferase, 24 h | inhibition, % at 12.5 µM | hit rate 0.52% among 360,000;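 active = mean inhibition of at least 75% with every replicate also reaching 75%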
# TWEAK-Fn14 inh = blocks TWEAK-Fn14 interaction in a reporter cell assay; TWEAK-stimulated Fn14 reporter cells, luciferase luminescence, 8 h; AID 1159606; inhibition, % at 10 µM; hit rate 2% among 360,000; in the data active = inhibition above about 50%
# TROY signal inh = blocks TROY-dependent signaling in reporter cells; Q293 LMP1-TROYcd NF-kB luciferase reporter, 4 h; inhibition, % at 10 µM; hit rate 0.98% among 360,000; AID 1347056;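 active = compounds whose plate-normalised and pattern-corrected inhibition of the luciferase reporter signal at the single screening dose is 50% or more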
# TRPM1 prom inh = reduces MITF-dependent TRPM1 promoter luciferase signal | AID 488899 | SK-MEL-5 TRPM1 promoter luciferase, 24 h | inhibition, % at 12.5 µM | hit rate 0.83% among 330,000;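 active = mean inhibition across replicates of 60% or more, whatever share of single replicates reaches that level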
# LMP1 NFkB inh = Epstein-Barr LMP1 NF-kappaB reporter inhibition. LMP1-induced NF-kappaB luciferase reporter cells, luminescence. inhibition, % at 12.5 µM. hit rate 0.69% among 350,000. AID 504558; in the data active = inhibition above about 41%
# Hits are given with their value; 0 = inactive; - = no result given.
SMILES,Peg3 prom inh,Shn3 3UTR inh,TWEAK-Fn14 inh,TROY signal inh,TRPM1 prom inh,LMP1 NFkB inh
CN1C[C@@H]2C[C@@H](C3=Cc4cc(Cl)ccc4OC3)N3CCC[C@@]23C1=O,0,0,0,0,0,0
C[C@@H]1Cc2[nH][nH]c(=O)c2[C@H](C)O1,-,-,0,0,-,-
Cc1nc2ccccc2c(C)c1CC(=O)N(C)CC(=O)Nc1cccc(F)c1,0,0,0,0,0,0
CC1=NNC(=O)/C1=C\c1cn(-c2ccccc2)nc1-c1cccs1,115,0,109,88,98,0
O=C(NC1CCCCC1)N1CCN(c2ccc(Cl)cc2)CC1,0,0,0,0,0,0
Cc1cc(O)c(C(C)C)cc1C1(c2cc(C(C)C)c(O)cc2C)OC(=O)c2ccccc21,111.3,0,97.2,85.4,0,0
C=CCNC(=O)C1CCC(=O)N1S(=O)(=O)c1ccc(C)cc1 (configuration not stated),0,0,0,0,0,0
Cc1oc(-c2ccccc2)nc1CSc1nc2c(c(=O)[nH]1)CCC2,0,0,0,0,0,0
CCn1c(SCC(=O)N/N=C/c2ccc(OC)c(OC)c2)nc2ccccc21,0,0,0,0,0,0
Cc1cc(Cl)c2oc(C(=O)N3CCN(c4ccncc4)CC3)c(C)c2c1,92,0,0,0,0,0
O=C(CCCC(=O)N(c1ccc2c(c1)OCCO2)C(C(=O)NC1CCCCC1)c1ccc(Cl)cc1)Nc1ccccn1 (configuration not stated),0,0,62.5,0,0,0
COc1cccc(NS(=O)(=O)c2ccc3c(c2)CCN3C(C)=O)c1,0,0,0,0,0,0
COC(CN(C)C(=O)c1ccc(CS(=O)(=O)c2ccccc2C)o1)OC,0,0,0,0,0,0
Cc1ccc2nc(-c3ccc(NC(=O)CN(c4ccccc4C)S(C)(=O)=O)cc3)sc2c1,0,0,53,0,0,0
NNC(=O)Cn1nc(-c2ccccc2)c2ccccc2c1=O,0,0,0,0,0,0
COC(=O)C(NC(=O)C(C)NC(=O)OCc1ccccc1)C(C)C (configuration not stated),0,0,0,0,0,0
COc1ccc(C(C(=O)NC2CCCCC2)N(C(=O)CCl)c2ccc(Cl)cc2)cc1 (configuration not stated),73.5,94.1,53.7,0,78.5,0
COc1cc(C(=O)Nc2nc(-c3ccc(C)cc3)cs2)ccc1OCC(=O)N1CCOCC1,0,0,0,57,0,0
Oc1ccc(Nc2nc(N3CCCC3)c3ccccc3n2)cc1,99.5,0,0,0,0,0
COc1ccccc1C(C[N+](=O)[O-])c1c(N)n(C)c(=O)n(C)c1=O (configuration not stated),104.3,0,52.0,0,-,-
COc1ccc(/C=C2\Sc3ccc(C(=O)N4CCN(Cc5ccccc5)CC4)cc3N(C)C2=O)cc1OC,0,0,84,56,0,0
C=CCN=c1scc(-c2ccc3c(c2)NC(=O)CO3)n1/N=C(\C)c1ccccn1,0,0,66,0,0,0
O=C(Nc1cc(S(=O)(=O)N2CCOCC2)ccc1Cl)c1ccncc1,0,0,0,0,0,69
CC1CCN(c2nc(/C=C/c3ccccc3)nc3ccccc23)CC1,0,0,0,0,0,0
CCOP(=O)(OCC)C(NC(=O)C(F)(F)F)c1ccccc1 (configuration not stated),0,0,0,63,0,0
SMILES,Peg3 prom inh,Shn3 3UTR inh,TWEAK-Fn14 inh,TROY signal inh,TRPM1 prom inh,LMP1 NFkB inh
Cc1nc(SCC(=O)c2ccc(F)c(F)c2)[nH]c(=O)c1Oc1ccc(F)cc1,0,0,0,0,0,0
Cc1cccc(Nc2sc(C(=O)c3cc4cc(Cl)ccc4o3)c(N)c2C#N)c1,0,0,0,0,0,0
Cc1ccc(/C=C/C(=O)NCCc2ccccc2)o1,0,0,67,0,0,0
COc1ccc(/C=N/NC(=O)Nc2cccc3nsnc23)cc1OC,0,0,62,0,0,0
O=C(Nc1cc(Oc2ccc(Cl)cc2)cc([N+](=O)[O-])c1)c1ccco1,0,0,57,57,0,0
CCn1ccnc1C(O)c1ccccc1OC (configuration not stated),0,0,0,0,0,0
CCc1cc(C(=O)N/N=C/c2ccc(O)cc2O)c2ccccc2n1,52,93,0,0,68,0
CN(C)CCCNc1nc2cc(-c3cccc(Cl)c3)sc2c(=O)n1C,91,0,0,0,-,-
Cc1cn(-c2ccccc2)c(C)c1/C=N\Nc1nc(N2CCOCC2)nc(N2CCOCC2)n1,0,0,0,0,0,0
CCN(CC)C(=O)C1=C(C)N(CCC2=CCCCC2)C(=O)C(CC(=O)NCCN2CCOCC2)C1 (configuration not stated),0,0,0,0,-,0
CC(=O)c1cccc(NS(=O)(=O)c2ccc(N/C=C/C(=O)c3ccc(F)cc3)cc2)c1,0,0,89,0,0,0
C[C@H](CO)N1C[C@H](C)[C@@H](CN(C)C(=O)Nc2ccc(C(F)(F)F)cc2)Oc2c(NC(=O)NC3CCCCC3)cccc2C1=O,0,0,0,0,0,0
